Pf growth 96h: Primary qHTS for delayed death inhibitors of the malarial parasite plastid, 96 hour incubation. AID 504834, 2011. Potency, µM (top dose mostly 28.7 µM), hits mostly inhibitors. P. falciparum luciferase reporter growth, 96 h. 6.9% of 320,000 active
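Cell-based qHTS: luciferase-tagged P. falciparum in erythrocytes (2% hematocrit, 0.05% parasitemia final) incubated with compounds for 96 hours, 37 C, 5% CO2; luciferase detection reagent then added and luminescence measured.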
AMA1 RON2 block: qHTS for Inhibitors of AMA1-RON; Towards Development of Antimalarial Drug Lead: Primary Screen. Potency, µM (doses to about 58.2 µM), actives largely listed as inhibitors. 0.2% of 360,000 active. AlphaScreen AMA1-biotinylated RON2 peptide binding; also: nearly all actives have a fitted effect of over 45% in size
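AMA1 (3D7) with his tag at 25 nM final met compounds first, then biotinylated RON2 peptide at 25 nM; detection used donor plus acceptor beads, 10 µg/mL apiece, read by AlphaScreen after 30 min at room temperature.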
SARS PLpro yeast: qHTS of Yeast-based Assay for SARS-CoV PLP | AID 485353, 2010 | 0.19% of 330,000 active | Potency, µM (top dose mostly 32.9 µM), actives largely listed as activators | S. cerevisiae expressing SARS-CoV PLpro, growth rescue; calls by dose curve; also: nearly all actives have a fitted effect of over 55% in size
CHX counter: Cycloheximide Counterscreen for Small Molecule Inhibitors of Shiga Toxin; cell reporter, cycloheximide protein synthesis inhibition counterscreen; max response, %; 12% of 300,000 active; AID 2314, 2010; in the data active = max response mostly above about 13%, no sharp cut-off; inactive = mostly below about 14%; also: read at 38.3 µM for the half of the compounds with a filed dose
Pf growth 48h: Primary qHTS for delayed death inhibitors of the malarial parasite plastid, 48 hour incubation; P. falciparum luciferase growth in erythrocytes, 48 h; Potency, µM (highest dose often 28.7 µM), most hits filed as inhibitors; 5.9% of 310,000 active; AID 504832, 2011
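Luciferase-expressing parasites in RBCs, 2% Hct / 0.1% parasitemia final; RPMI 1640 + 0.5% Albumax; 37 C, 5% CO2, one generation; luminescence read-out, lower signal = inhibition.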
Shiga toxin inh: A qHTS for Small Molecule Inhibitors of Shiga Toxin; Vero cells, Shiga toxin protein synthesis inhibition reporter; inhibition, % at 38.7 µM; 9.2% of 290,000 active; AID 2315, 2010; in the data active = inhibition mostly above about 28%, no sharp cut-off; inactive = mostly below about 43%
Numbers stand for hits; . = inactive; ? = inconclusive; / = no result shown; + = active, no number; [ ] = remark or other dose. Sampled rows, rich in hits. Any-hit rate of the full collection: about 19%. Unless noted, calls follow the shape of the dose curve; as a rule, active = well fitted curve in the direction sought with a large enough effect; inconclusive = small, poorly fitted or top-dose-only effect, or another doubt; inactive = no such curve, though single readings can be large; an effect the other way counts as inactive or inconclusive.

SMILES | Pf growth 96h | AMA1 RON2 block | SARS PLpro yeast | CHX counter | Pf growth 48h | Shiga toxin inh
COCCn1c(N)c(C#N)c2nc3ccccc3nc21 | / | . | . | . | . | .
CCC(C)Sc1ccc([C@@H]2[C@H]3C(=O)N(CC)C(=O)[C@H]3[C@]3(C(=O)OC)CCCN23)cc1OC (stereo partly drawn) | 10µM | . | . | / | 12µM | /
CCN(CC)CCCN1C(=O)C(=O)/C(=C(/O)c2ccc(OC)cc2)C1c1ccco1 (stereo not drawn) | / | . | / | / | / | /
COCCCN(C(C)=O)c1nc(-c2ccccc2)cs1 | ? | ? | . | 39 | . | 81
CCSCC1COC(c2cccn2Cc2ccc(C)cc2)=N1 (stereo not drawn) | . | ? | . | 39 | ? | .
CSc1ccccc1-c1nnc(-c2ccccc2)o1 | . | . | . | 59 | . | 95
CCn1c(N2CCN(C(=O)c3ccco3)CC2)nc2ccccc21 | . | . | . | . | . | .
O=C1CCC(C(=O)OCc2nnc(-c3ccc(Cl)cc3)o2)=NN1 | . | . | . | / | . | /
CC1(C(=O)O)CCCN1C(=O)c1cccc(OC(F)(F)F)c1 (stereo not drawn) | / | . | / | / | / | /
COc1cc(/C=C/C(=O)OCC(=O)Nc2cc(S(=O)(=O)N(C)C)ccc2Cl)ccc1O | . | . | . | . | . | .
O=C(Nc1ccc(OC(F)F)cc1)c1cc(S(=O)(=O)N2CCCCC2)ccc1N1CCOCC1 | 4.65µM | . | . | / | ? | /
COc1cccc(/C=C2\C(=O)C(=O)c3ccccc32)c1 | . | . | . | 21 | / | .
CC(=O)C1=C(O)C(=O)N(c2ccc(O)cc2)C1c1ccc(C)cc1 (stereo not drawn) | . | . | . | . | . | .
COc1ccc(NC(=S)N2C3CCC2CC(NC(=O)NC24CC5CC(CC(C5)C2)C4)C3)c(OC)c1 (stereo not drawn) | ? | . | . | . | ? | .
COC(=O)c1c(NC(=O)c2ccco2)sc(C)c1C | / | . | . | . | . | .
CCN(Cc1cc(=O)[nH]c2ccccc12)C(=O)c1ccc(C)cc1 | . | . | . | . | . | .
Clc1ccccc1/C=N/NC1=Nc2cccc3cccc1c23 | . | . | . | 31.5 | . | 65.8
CCOc1ccc(S(=O)(=O)N(CC(=O)N/N=C/c2cccs2)c2ccc(C)cc2)cc1 | ? | . | . | . | 13.1µM | .
Cc1ccc(S(=O)(=O)NC(=O)c2cc(C)n(-c3cc(S(=O)(=O)N4CCOCC4)ccc3N3CCCC3)c2C)cc1 | 4.7µM | . | . | . | / | .
Cc1[nH]n(-c2ccc([N+](=O)[O-])cc2)c(=O)c1C=NCCN1CCN(C(=O)c2cccc(F)c2)CC1 | . | . | . | . | . | .
CCOC(=O)CN1C(=O)S/C(=C/c2ccc3c(c2)n(C)c(=O)n3C)C1=O | . | . | . | 40 | . | 44
Nn1c(SCc2ccc(F)cc2)nnc1-c1ccncc1 | . | . | . | . | ? | .
CN(C)Cc1c[nH]c2ccccc12 | 9.3µM | . | . | / | ? | /
Cc1sc(NC(=O)c2ccco2)c(CN2CCN(c3ccccc3)CC2)c1C | ? | . | . | . | / | .
C/C(N)=C(/C#N)C(=O)COC(=O)c1cc(C)n(-c2ccc(F)cc2)c1C | 3.3µM | . | . | 72 | 8.3µM | 96
SMILES | Pf growth 96h | AMA1 RON2 block | SARS PLpro yeast | CHX counter | Pf growth 48h | Shiga toxin inh
Nc1ccc(-c2nnc(-c3ccc(N)cc3)o2)cc1 | . | . | . | 48 | .[0.00184 µM] | 73
O=C(O)CNC(=O)c1ccc(N2CCOCC2)cc1[N+](=O)[O-] | . | . | . | . | . | .
COCCNC(=O)Cc1c(C)c2cc3c(cc2oc1=O)OC(C)(C)CC3 | . | . | . | 14.1 | . | .
COc1ccc(S(=O)(=O)N(CC(=O)N/N=C/c2cccs2)c2ccc(C)cc2)cc1OC | / | . | . | . | . | .
O=C(c1ccccc1)c1cnc(-c2ccc(Cl)cc2)s1 | . | . | . | 39.2 | . | 116.4
CN(CCC1CCOCC1)C(=O)c1cc(COc2c(F)cccc2F)on1 | . | . | . | 27 | . | .
CCOC(=O)N/N=C/c1ccc(OCCSc2ccc(Cl)cc2)c(OC)c1 | 2.1µM | . | . | . | 5.2µM | .
COc1ccc(OC)c(C(=O)CSc2nnc(-c3cccs3)n2C)c1 | / | . | . | . | ? | .
COc1ccccc1C1Nc2ccccc2NC2=C1C(=O)CC(C)(C)C2 (stereo not drawn) | . | . | . | . | . | .
O=C1c2ccccc2NC(c2cccc(O)c2)N1Cc1ccco1 (stereo not drawn) | ? | . | . | . | . | .
CCNC(=O)C1(C)CCN1Cc1cc(-c2ccccc2)n(C)n1 (stereo not drawn) | / | . | / | / | / | /
Cc1ccc(N(CCC#N)C(=O)COC(=O)C2=COCCO2)cc1 | . | . | . | / | ? | /
C/C(=N\N(C)C)C1=C(O)c2ccccc2C1=O | . | . | . | 29 | . | 89
CC(C)C(Nc1ncnc2c1oc1ccccc12)C(=O)O (stereo not drawn) | 4.65µM | . | . | . | . | .
COc1ccc(CCCNC(=O)C2Cc3c(-c4cccc(C(C)=O)c4)ccnc3O2)cc1 (stereo not drawn) | / | . | / | / | / | /
CC(C)n1c(SCC(=O)c2ccc3c(c2)OCCO3)nc2c1c(=O)n(C)c(=O)n2C | . | . | . | . | . | .
O=C(Nc1ccc(Cl)c(S(=O)(=O)N2CCCCC2)c1)c1ccco1 | ? | . | . | / | ? | /
CCOc1cccc2cc(C(=O)NCc3cccnc3)c(=O)oc12 | 2.3µM | . | . | . | . | .
CCc1ccc(C2NC(c3ccc(CC)cc3)C([N+](=O)[O-])C(C)(C)C2[N+](=O)[O-])cc1 (stereo not drawn) | 13µM | . | . | . | ? | .
Cc1cc(C(=O)NNC(=O)c2ccc(NC(=O)CC#N)cc2)c(C)o1 | . | . | . | / | ? | /
O=C(Cc1ccc(NC(=O)C2CCCN(C(=O)CCc3ccccc3)C2)cc1)Nc1cccc(C(=O)N2CCCC2)c1 (stereo not drawn) | / | . | / | / | / | /
COc1ccc(CN2C(=O)C(CC(=O)NCc3cccs3)CC(C(=O)N(C)C)=C2C)cc1 (stereo not drawn) | / | . | / | / | / | /
NS(=O)(=O)c1ccc(N2N=C(c3ccccc3)CC2c2ccccc2)cc1 (stereo not drawn) | 9.28µM | .[2.32 µM] | . | . | . | .
CSc1sc(C(=O)NCC2CC2)cc1S(=O)(=O)C(C)C | . | . | . | . | 2.33µM | .
CCCN1CCc2c(sc3nc(SC)n(-c4ccccc4)c(=O)c23)C1 | 0.74µM | . | . | . | 0.93µM | .
C#CCOCCOCCOCCNc1nc(N2CCN(C(=O)[C@H](C(C)C)n3cc(CCO)nn3)CC2)nc(N2CCN(C(=O)[C@H]([C@@H](C)CC)n3cc(CCCCN)nn3)CC2)n1 | ? | . | . | . | ? | .
O=C(COc1cc(O)c2c(=O)c3ccccc3oc2c1)OCc1ccccc1 | . | . | . | . | . | .
CC1=C/C(=N\NC(=S)Nc2cccnc2)CC(C)(C)C1 | 2.9µM | . | . | . | ? | .
O=C1CCC/C1=c1\s/c(=C/c2cccnc2)c(=O)n1-c1ccccc1 | / | . | / | / | / | /
